Assay outcomes (PubChem BioAssay)
PLK1 PBD inh – PLK1 (human) polo-box domain binding inhibition. Plk1 PBD binding of FITC phosphopeptide, fluorescence polarization. Potency, µM, for inactives: max response, negative = inhibition, usual class: inhibitors. P53350. actives 2.8% (n = 360,000); also: series mostly up to about 57 µM; nearly all actives have a fitted effect of over 65% in size
Target sequence (P53350 whole entry, looked up, the tested form may be a part): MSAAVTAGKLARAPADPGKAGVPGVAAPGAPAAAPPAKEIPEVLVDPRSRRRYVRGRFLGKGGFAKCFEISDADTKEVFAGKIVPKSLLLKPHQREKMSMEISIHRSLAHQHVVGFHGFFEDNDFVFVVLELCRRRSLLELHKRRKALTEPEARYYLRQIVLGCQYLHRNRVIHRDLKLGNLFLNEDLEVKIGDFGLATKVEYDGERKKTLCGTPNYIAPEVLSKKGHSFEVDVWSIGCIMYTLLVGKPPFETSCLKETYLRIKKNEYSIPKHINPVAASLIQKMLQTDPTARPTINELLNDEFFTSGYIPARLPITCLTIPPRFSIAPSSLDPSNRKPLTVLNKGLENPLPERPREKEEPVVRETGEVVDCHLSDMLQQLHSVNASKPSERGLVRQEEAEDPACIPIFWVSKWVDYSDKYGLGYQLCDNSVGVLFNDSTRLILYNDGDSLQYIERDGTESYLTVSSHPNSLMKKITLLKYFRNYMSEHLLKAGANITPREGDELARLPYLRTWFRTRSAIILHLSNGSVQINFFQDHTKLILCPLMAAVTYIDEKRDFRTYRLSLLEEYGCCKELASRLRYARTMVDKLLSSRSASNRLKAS
VDR inh – blocks the human vitamin D receptor; P11473; VDR-SRC2-3 peptide fluorescence polarization, 2 h; Potency, µM, without a hit: max response, negative = inhibition, usual class: inhibitors; actives 0.93% (n = 400,000)
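Two reagent solutions held at 4 deg C in the dark were dispensed, compounds pinned at 23 nl, and the mixture incubated 2 h at room temperature. Read-out: fluorescence polarization of VDR–SRC2-3 peptide binding.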
Tau fibril ThT – inhibitors of human tau fibril formation, thioflavin T binding | P10636 | recombinant tau K18 P301L, heparin-induced fibrillization, ThT fluorescence | Potency, µM (titrated, usually from 57.4 µM), inactives show top-dose activity, negative = inhibition, actives largely listed as inhibitors | actives 2.1% (n = 270,000) | AID 1460; also: nearly all actives have a fitted effect of over 55% in size
Target sequence (P10636 561-689 P618L limits assumed): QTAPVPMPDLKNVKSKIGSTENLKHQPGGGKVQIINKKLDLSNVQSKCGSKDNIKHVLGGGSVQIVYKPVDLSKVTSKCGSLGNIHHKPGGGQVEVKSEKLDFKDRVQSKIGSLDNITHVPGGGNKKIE
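Recombinant human tau K18 fragment […] carrying P301L, 15 uM unlabeled plus 0.24 uM Alexa 594-labeled, was fibrillized with 20 uM heparin in 100 mM sodium acetate pH 7 for 6 hr at 37 C; 30 uM ThT fluorescence read after 1 hr.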
Tau fluor cs – counter-screen for tau fibril formation inhibitors; Potency, µM (doses to about 57.7 µM), for inactives: top-dose activity change, negative = decrease; AID 1463; tau K18 P301L (four-repeat tau fragment) Alexa594 fluorescence, heparin fibrillization; actives 0.93% (n = 280,000); also: nearly all actives have a fitted effect of over 55% in size
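Human K18 P301L tau (15 uM unlabeled plus 0.24 uM Alexa 594-labeled, final) in 100 mM sodium acetate pH 7 was mixed with compound and 20 uM heparin and incubated 6 hr at 37 C.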
Tau FP inhib – tau fibrillization inhibition (FP) | AID 1468 | K18 P301L tau heparin fibrillization, Alexa594 FP, 6 h | Potency, µM (series often up to 57.7 µM), inactives show at the highest dose activity, negative = inhibition, usual class: inhibitors | actives 0.39% (n = 280,000); also: nearly all actives have a fitted effect of over 55% in size
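Steps: dispense K18 P301L tau (15 uM plus 0.24 uM Alexa 594 tracer, final) in pH 7 sodium acetate; add compound; add heparin (20 uM final); incubate 6 hr, 37 C; add ThT (30 uM final); after 1 hr ambient, read FP.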
Sfp PPTase inh – blocks B. subtilis Sfp PPTase activity; Q9F4F7; Biochemical Sfp PPTase activity, qHTS; actives 3.5% (n = 310,000); Potency, µM, for inactives: largest response in the series, negative = inhibition, hits mostly inhibitors;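 also: the enzyme is Sfp with the accession as filed and its product quenches rhodamine fluorescence; 0% = enzyme reaction without inhibitor and -100% = no enzyme wells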
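Buffer: 50 mM Hepes-Na pH 7.6, 10 mM MgCl2, 0.01% Nonidet P-40, 0.01% BSA. Enzyme 15 nM, pre-exposed to compound 15 min; substrates then added and fluorescence change tracked over 30 min.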
The depositor's hits bear a star; ? = inconclusive; . = no result shown; [ ] = another dose, or the depositor's remark. The list is not random: actives were taken first. Their share in the collection is about 6%. Calls follow the shape of the dose curve; as a rule, active = well fitted curve in the direction sought with a large enough effect; inconclusive = small, poorly fitted or top-dose-only effect, or another doubt; inactive = no such curve, though single readings can be large; an effect the other way counts as inactive or inconclusive. Unless noted, % is scaled to controls: 0 for no effect and ±100 for the full control effect; potency is read from the fitted curve at half-maximal effect.

SMILES	PLK1 PBD inh	VDR inh	Tau fibril ThT	Tau fluor cs	Tau FP inhib	Sfp PPTase inh
Nc1nc(-c2ccccc2)c(CC(=O)O)s1	-1.8%	.	.	.	.	.
N#Cc1cccc(-c2nc(Nc3ccncc3)c3ccccc3n2)c1	.	120.0%	-8.8%	-23.2%	-14.9%	-6.8%
Cc1cc(C)cc(NC(=O)C2CCN(c3nccs3)CC2)c1	-22.3%	-12.2%	-3.7%	-13.5%	4.7%	89.1µM*
Cc1nc(Nc2cnc(/C=C/c3cc(C(=O)Nc4cccc(C(F)(F)F)c4)ccc3C)cn2)cc(N2CCNCC2)n1	20.0%	-11.2%	.	.	.	50.1µM*
CCCCCOCC1CC(C/C(C)=N/NC(N)=S)C(=O)O1 (stereo not given)	26.7µM*	-27.2%	-1.9%	5.7%	1.5%	44.7µM*
Nc1ccc(Br)c2c1C(=O)c1ccccc1C2=O	-26.8%	-8.0%	5.01µM*	?	3.0%	50.1µM*
CC(Sc1nc(N2CCOCC2)c2c(c1C#N)CC(C)(C)OC2)C(=O)Nc1ccccc1 (stereo not given)	-21.8%	0.0%	-11.3%	-13.4%	?	-13.0%
CC(OC(=O)CNC(=O)c1ccco1)C(=O)N(C)c1ccccc1 (stereo not given)	26.7µM*	-15.4%	-5.6%	-7.4%	-5.5%	21.7%
C/C(=C/c1oc2ccc(O)cc2c1[N+](=O)[O-])N(C)C	-7.4%	1.0%	3.98µM*	?	-12.5%	70.8µM*
CC(C)(C)C(=O)NNC(=O)c1cnccn1	-11.3%	-6.0%	-2.7%	-0.4%	-0.3%	79.4µM*
COc1ccc(C(=O)n2nc(-c3ccco3)nc2N)cc1OC	-17.7%	5.9%	?	-14.6%	?	-2.4%
COc1ccc(Nc2nc(-c3ccccc3F)nc3ccccc23)cc1OC	-5.8%	?	?	10µM*[quencher]	14.8%	-11.8%
CC(=O)Nc1ccc(-c2cc(-c3ccc(NC(C)=O)cc3)nc(-c3ccc(NC(C)=O)cc3)n2)cc1	-21.3%	-18.6%	3.8%	1.2%	?	7.1%
CCOC(=O)C1(C)CCN1C(=O)c1cncc(Br)c1 (stereo not given)	5.7%	.	.	.	.	.
C[C@H]1C(c2cccc(Cl)c2)=NN(c2ccccc2)[C@@H]1CO	.	-19.0%	?	15.8µM*[quencher]	9.8%[81.3 µM]	-11.6%
OCc1nn2c(c1Br)NC(c1ccccc1)CC2C(F)(F)F (stereo not given)	7.52µM*	?	-5.7%	1.3%	11.3%	7.9%
NS(=O)(=O)c1ccc(N/N=C/C=C/c2ccccc2[N+](=O)[O-])cc1	6.2%	-0.1%	.	.	.	8.7%
COc1cccc(CNC(=O)C2Cc3ccccc3CN2C(C)=O)c1 (stereo not given)	29.9µM*	?	.	.	.	11.9%
Cn1c(=O)n(Cc2ccccc2F)c2ccccc21	-7.0%	24.1%	1.5%	1.5%	1.3%	5.0%
Cc1ccc2[nH]cc(CCNC(=O)CN3C(=O)c4ccccc4C3=O)c2c1	-18.9%	9.2%	12.5%	4.6%	11.0%	-9.9%
COc1ccc(NC(=S)NCc2ccccc2Cl)c(OC)c1	-5.4%	10.7%	.	.	.	19.4%
CCOc1ccc(C(C(=O)NCC2CCCO2)N(Cc2cccs2)C(=O)c2snc(C(N)=O)c2N)cc1 (stereo not given)	-4.0%	2.9%	.	.	.	-2.3%
CCC(c1nnnn1-c1c(C)cccc1C)N1CCCN(Cc2ccc(F)cc2)CC1 (stereo not given)	-0.9%	.	.	.	.	.
CCOc1ccc(C2C(C(=O)c3ccc(C)o3)=C(O)C(=O)N2c2nc(C)c(C(=O)OC)s2)cc1 (stereo not given)	?	?	.	.	.	50.1µM*
CCOC(=O)c1c(C)n(C)c2cc([N+](=O)[O-])c(O)c([N+](=O)[O-])c12	21.2µM*	-13.5%	8.91µM*	-21.6%	-7.4%	10.5%
SMILES	PLK1 PBD inh	VDR inh	Tau fibril ThT	Tau fluor cs	Tau FP inhib	Sfp PPTase inh
CC(C)c1ccc(/C=C/C(=O)n2nnc3ccccc32)cc1	-21.6%	?	20µM*	-15.1%	?	-25.6%
O=C(Cc1ccc(Br)cc1)Nc1cccc(S(=O)(=O)N2CCOCC2)c1	0.4%	5.7%	.	.	.	.
C=C[C@]1(C)C=C2CC[C@H]3[C@@](C)(CCC[C@@]3(C)C(=O)O)[C@@H]2CC1	29.9µM*	-7.9%	.	.	.	.
Cc1ccc(SCc2cc(=O)c3c(=O)n(-c4ccccc4)[nH]c3[nH]2)cc1	-27.2%	-3.9%	?	-26.2%	-18.0%	70.8µM*
COCc1cc(O)c(O)c(O)c1-c1c(COC)cc(O)c(O)c1O	.	15.8µM*	3.16µM*	?	6.31µM*	7.94µM*
COc1ccc(CC(=O)Nc2nc(C)cs2)cc1S(=O)(=O)N1CCOCC1	-2.3%	6.5%	.	.	.	.
Cc1ccc(C(=O)c2cn(CC(=O)Nc3ccc4c(c3)OCCO4)c3nc(C)ccc3c2=O)cc1	.	22.0%	?	?	-4.2%	.
CCCCN(C)CCCNC(=O)Cn1ncc2c3ccccc3n(Cc3ccccc3)c2c1=O	.	18.0%	-11.2%	-24.6%	0.1%	.
O=C(O)CCc1ccc(-c2ccccc2)n1Cc1ccco1	-21.7%	-11.1%	?	-23.7%	-8.6%	35.5µM*
Nc1ncnc2c1ncn2[C@@H]1O[C@H](C(=O)Nc2ccc(Oc3ccccc3)nc2)[C@@H](O)[C@H]1O	-16.9%	.	.	.	.	.
Cc1ccc(C2/C=C\CC(NC(=O)OCC3c4ccccc4-c4ccccc43)CC(=O)N2Cc2ccccc2)cc1 (stereo not given)	-5.6%	-10.4%	.	.	.	.
COCCNC(=O)Cn1cc(C(=S)N2CCOCC2)c2ccccc21	29.9µM*	-9.1%	2.9%	6.1%	-2.8%	31.6µM*
Cc1cccc2sc(NNC(=O)C3COc4ccccc4O3)nc12 (stereo not given)	-7.8%	-8.9%	?	-26.1%	-3.8%	31.6µM*
CCOC(=O)c1c(NC(=O)CSc2nnc(-c3ccccc3)n2CC)sc(C(C)=O)c1C	1.3%	-1.2%	-9.5%	-3.8%	1.4%	14.1%
COc1cccc(CNCCNC(=O)c2ccco2)c1OC	18.9µM*	-12.8%	-3.5%	-6.8%	-0.2%	?
COc1ccccc1NC(=O)C1=C(C)Nc2c(C(=O)Nc3ccc(F)cc3)cnn2C1c1ccc(Cl)cc1 (stereo not given)	.	13.3%	0.2%	-23.3%	?	.
Nc1nc2cc3c(cc2cc1C(=O)NCc1ccc(F)cc1)OCO3	-10.7%	.	.	.	.	.
Nc1n[nH]c(N)c1N=Nc1ccc(F)cc1	0.1%	-13.0%	?	?	0.6%	-4.5%
CN(Cc1ccccc1)C(=O)c1cc(-c2cccc(Cl)c2)on1	.	-12.3%	-9.0%	-27.2%	7.7%	.
CCOC(=O)c1ccc(NC(=O)c2cn(-c3ccccc3)nc2-c2ccc(OC)c(OC)c2)cc1	.	9.7%	?	?	10µM*	.
